Active and inactive are the calls of the source.

Assay [1] can be described thus: small molecules captured by biotinylated probe aFSTL3 – biochemical, small-molecule microarray, fluorescence 635/667, stem cell growth factor project, primary screen (AID 1064).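 Note: measures binding of the biotinylated anti-FSTL3 antibody to printed compounds.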 Particulars: higher = more signal.
A short description of assay [2]: binders from COS7 lysate, DM2A8 probe, primary screen, torsin A project, cell lysate, small-molecule microarray, fluorescence 635/667 (AID 1065). Particulars: higher = more signal, COS7 lysate expressing mutant human TOR1A.
The nature of assay [3]: small molecules captured by biotinylated probe aFGF2 – biochemical, small-molecule microarray, fluorescence 635/667, stem cell growth factor project, primary screen (AID 1067).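 Note: measures binding of biotinylated aFGF2 protein to printed compounds on slides; z-score merges feature fluorescence and signal-to-noise across triplicate slides.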 The conditions noted are these: higher = more signal.
The nature of assay [4]: small molecules captured by biotinylated probe aFGF10 – biochemical, small-molecule microarray, fluorescence 635/667, stem cell growth factor project, primary screen (AID 1071).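 Note: score merges 667 nm spot intensity and signal to noise from triplicate slides.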 Particulars: higher = more signal.
Assay [5] addresses Neurogenic locus notch homolog protein 2 (Homo sapiens) (UniProt Q04721). Briefly: small molecules binding Notch2 protein – biochemical, small-molecule microarray, 635 nm fluorescence, stem cell growth factors, primary screen (AID 1073). Particulars: higher = more signal.
Assay [6] deals with Pro-neuregulin-1, membrane-bound isoform (Homo sapiens) (UniProt Q02297). Briefly: small molecules binding neuregulin-1 protein – biochemical, small-molecule microarray, fluorescence 635/667, psychiatric disease protein project, primary screen (AID 1075).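 Note: score combines 667 nm spot fluorescence with signal to noise.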 The conditions noted are these: NRG1 binding, 635 nm fluorescence, higher = more signal.
The test system of assay [7] is Neuregulin-1 EGF-like domain. Briefly: small molecules binding NRG1 EGF domain – biochemical, small-molecule microarray, 635 nm fluorescence, primary screen (AID 1081).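 Note: binding of the protein to compounds printed on small-molecule microarray slides.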 The conditions noted are these: higher = more signal.
Assay [8] in a line: FRG1 expression reporter modulators in myotubes – cell-based, C2C12 myotubes, firefly/Renilla luciferase, luminescence, FRG1 inhibition for FSHD, primary screen (AID 1084). The conditions noted are these: FRG1 promoter luciferase, higher = more signal, called active from +8 up or from −8 down.
The nature of assay [9]: small molecules captured by biotinylated probe aFST – biochemical, small-molecule microarray, fluorescence 635/667, stem cell growth factor project, primary screen (AID 1086).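 Note: score merges 667 nm fluorescence with signal-to-noise of each printed compound spot.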 The conditions noted are these: higher = more signal.
Assay [10] can be described thus: binders of probe aHhip on microarray, primary screen, stem cell growth factor project, biochemical, small-molecule microarray, fluorescence 635/667 (AID 1087).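 Note: score merges spot fluorescence at 667nm with spot signal to noise ratio.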 Particulars: higher = more signal.
Assay [11] relates to PRMT1 (protein arginine N-methyltransferase 1). Briefly: small molecules binding arginine methyltransferase PRMT1 – biochemical, small-molecule microarray, 635 nm fluorescence, primary screen (AID 1088).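 Note: binding of Prmt1 protein to compounds spotted on small-molecule microarray slides.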 Particulars: higher = more signal.
The nature of assay [12]: growth effects on S. cerevisiae YJM789 – YJM789 clinical isolate, OD600, 24 h, basal, primary screen (AID 1089).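 Note: growth of clinical yeast isolate S. cerevisiae YJM 789 seeded 1000 cells per well; test concentration not given here.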 Particulars: higher = more signal, called active from +8 up or from −8 down.
A short description of assay [13]: S. pombe growth modifiers, basal conditions – strain 972, OD600, 24 h, no modulator, primary screen (AID 1090).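 Note: basal condition with compound alone and no growth modifier present; test concentration not given here.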 The conditions noted are these: S. pombe 972 growth, higher = more signal, called active from +8 up or from −8 down.
A short description of assay [14]: budding yeast growth modifiers under rapamycin – strain BY4716, OD600, 96 h, primary screen (AID 1091). Note: test concentration not given here. The conditions noted are these: S. cerevisiae BY4716 + rapamycin, higher = more signal, called active from +8 up or from −8 down.
Assay [15] addresses Torsin-1A-interacting protein 2 (Homo sapiens) (UniProt Q8NFQ8). Briefly: small molecules binding lysate-expressed LULL1 – cell lysate, human LULL1 lysate, 635/667 nm fluorescence, primary screen (AID 1092).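 Note: probe is lysate of COS7 cells overexpressing human LULL1; score merges per-feature 667 nm fluorescence with signal-to-noise.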 The conditions noted are these: small-molecule microarray, hLULL1 lysate binding, 635 nm fluorescence; higher = more signal.
A short description of assay [16]: optical density change of DRC41 E. coli – strain DRC41, OD650, 24 h, E. coli filamentation project, primary screen (AID 1093).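 Note: MC1000 strain lacking acrAB efflux and sulA so SOS filamentation is blocked; test concentration not given here.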 Particulars: E. coli DRC41 growth, higher = more signal, called active from +8 up or from −8 down.
Assay [17] is described as follows: probe aLefty2 binding to arrayed compounds – biochemical, biotinylated probe, 635/667 nm fluorescence, primary screen (AID 1094).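 Note: score merges spot fluorescence near 667 nm with spot signal-to-noise ratio.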 Particulars: small-molecule microarray, higher = more signal.
In assay [18] the test system is Noggin (protein binding on small-molecule microarray). Briefly: small molecules binding Noggin protein – biochemical, 635/667 nm fluorescence, primary screen (AID 1095).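 Note: score merges 667 nm feature fluorescence with signal to noise over triplicate slides.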 The conditions noted are these: 635 nm fluorescence, higher = more signal.
Assay [19] has as its target Neurogenic locus notch homolog protein 3 (Homo sapiens) (UniProt Q9UM47). Briefly: small molecules binding NOTCH3 protein – biochemical, 635/667 nm fluorescence, primary screen (AID 1096). The conditions noted are these: small-molecule microarray, 635 nm fluorescence, higher = more signal.
Assay [20] can be described thus: probe aEGFR binding to arrayed compounds – biochemical, biotinylated probe, 635/667 nm fluorescence, primary screen (AID 1097).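 Note: probe is a biotinylated anti-EGFR antibody binding compounds printed on slides; score combines fluorescence near 667 nm and signal to noise of each spot.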 Particulars: small-molecule microarray, higher = more signal.

Sequence of Pro-neuregulin-1, membrane-bound isoform (Homo sapiens) (Q02297 whole entry, looked up, the tested form may be a part, canonical isoform): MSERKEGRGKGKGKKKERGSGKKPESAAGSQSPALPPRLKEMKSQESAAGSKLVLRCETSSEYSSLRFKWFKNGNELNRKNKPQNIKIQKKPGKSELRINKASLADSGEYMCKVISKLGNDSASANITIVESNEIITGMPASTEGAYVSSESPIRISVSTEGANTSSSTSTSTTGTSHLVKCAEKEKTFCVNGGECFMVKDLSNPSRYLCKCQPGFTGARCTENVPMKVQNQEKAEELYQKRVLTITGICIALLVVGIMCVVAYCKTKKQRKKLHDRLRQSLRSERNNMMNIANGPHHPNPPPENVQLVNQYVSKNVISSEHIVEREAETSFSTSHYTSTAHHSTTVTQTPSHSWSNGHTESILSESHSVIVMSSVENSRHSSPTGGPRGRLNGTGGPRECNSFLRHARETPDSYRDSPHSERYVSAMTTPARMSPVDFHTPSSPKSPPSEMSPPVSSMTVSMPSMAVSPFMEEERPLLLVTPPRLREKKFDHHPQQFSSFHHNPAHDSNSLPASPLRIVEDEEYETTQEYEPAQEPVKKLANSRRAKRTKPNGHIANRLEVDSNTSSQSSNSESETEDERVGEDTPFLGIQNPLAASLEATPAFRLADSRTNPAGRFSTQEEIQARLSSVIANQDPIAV
Sequence of Neurogenic locus notch homolog protein 3 (Homo sapiens) (Q9UM47 whole entry, looked up): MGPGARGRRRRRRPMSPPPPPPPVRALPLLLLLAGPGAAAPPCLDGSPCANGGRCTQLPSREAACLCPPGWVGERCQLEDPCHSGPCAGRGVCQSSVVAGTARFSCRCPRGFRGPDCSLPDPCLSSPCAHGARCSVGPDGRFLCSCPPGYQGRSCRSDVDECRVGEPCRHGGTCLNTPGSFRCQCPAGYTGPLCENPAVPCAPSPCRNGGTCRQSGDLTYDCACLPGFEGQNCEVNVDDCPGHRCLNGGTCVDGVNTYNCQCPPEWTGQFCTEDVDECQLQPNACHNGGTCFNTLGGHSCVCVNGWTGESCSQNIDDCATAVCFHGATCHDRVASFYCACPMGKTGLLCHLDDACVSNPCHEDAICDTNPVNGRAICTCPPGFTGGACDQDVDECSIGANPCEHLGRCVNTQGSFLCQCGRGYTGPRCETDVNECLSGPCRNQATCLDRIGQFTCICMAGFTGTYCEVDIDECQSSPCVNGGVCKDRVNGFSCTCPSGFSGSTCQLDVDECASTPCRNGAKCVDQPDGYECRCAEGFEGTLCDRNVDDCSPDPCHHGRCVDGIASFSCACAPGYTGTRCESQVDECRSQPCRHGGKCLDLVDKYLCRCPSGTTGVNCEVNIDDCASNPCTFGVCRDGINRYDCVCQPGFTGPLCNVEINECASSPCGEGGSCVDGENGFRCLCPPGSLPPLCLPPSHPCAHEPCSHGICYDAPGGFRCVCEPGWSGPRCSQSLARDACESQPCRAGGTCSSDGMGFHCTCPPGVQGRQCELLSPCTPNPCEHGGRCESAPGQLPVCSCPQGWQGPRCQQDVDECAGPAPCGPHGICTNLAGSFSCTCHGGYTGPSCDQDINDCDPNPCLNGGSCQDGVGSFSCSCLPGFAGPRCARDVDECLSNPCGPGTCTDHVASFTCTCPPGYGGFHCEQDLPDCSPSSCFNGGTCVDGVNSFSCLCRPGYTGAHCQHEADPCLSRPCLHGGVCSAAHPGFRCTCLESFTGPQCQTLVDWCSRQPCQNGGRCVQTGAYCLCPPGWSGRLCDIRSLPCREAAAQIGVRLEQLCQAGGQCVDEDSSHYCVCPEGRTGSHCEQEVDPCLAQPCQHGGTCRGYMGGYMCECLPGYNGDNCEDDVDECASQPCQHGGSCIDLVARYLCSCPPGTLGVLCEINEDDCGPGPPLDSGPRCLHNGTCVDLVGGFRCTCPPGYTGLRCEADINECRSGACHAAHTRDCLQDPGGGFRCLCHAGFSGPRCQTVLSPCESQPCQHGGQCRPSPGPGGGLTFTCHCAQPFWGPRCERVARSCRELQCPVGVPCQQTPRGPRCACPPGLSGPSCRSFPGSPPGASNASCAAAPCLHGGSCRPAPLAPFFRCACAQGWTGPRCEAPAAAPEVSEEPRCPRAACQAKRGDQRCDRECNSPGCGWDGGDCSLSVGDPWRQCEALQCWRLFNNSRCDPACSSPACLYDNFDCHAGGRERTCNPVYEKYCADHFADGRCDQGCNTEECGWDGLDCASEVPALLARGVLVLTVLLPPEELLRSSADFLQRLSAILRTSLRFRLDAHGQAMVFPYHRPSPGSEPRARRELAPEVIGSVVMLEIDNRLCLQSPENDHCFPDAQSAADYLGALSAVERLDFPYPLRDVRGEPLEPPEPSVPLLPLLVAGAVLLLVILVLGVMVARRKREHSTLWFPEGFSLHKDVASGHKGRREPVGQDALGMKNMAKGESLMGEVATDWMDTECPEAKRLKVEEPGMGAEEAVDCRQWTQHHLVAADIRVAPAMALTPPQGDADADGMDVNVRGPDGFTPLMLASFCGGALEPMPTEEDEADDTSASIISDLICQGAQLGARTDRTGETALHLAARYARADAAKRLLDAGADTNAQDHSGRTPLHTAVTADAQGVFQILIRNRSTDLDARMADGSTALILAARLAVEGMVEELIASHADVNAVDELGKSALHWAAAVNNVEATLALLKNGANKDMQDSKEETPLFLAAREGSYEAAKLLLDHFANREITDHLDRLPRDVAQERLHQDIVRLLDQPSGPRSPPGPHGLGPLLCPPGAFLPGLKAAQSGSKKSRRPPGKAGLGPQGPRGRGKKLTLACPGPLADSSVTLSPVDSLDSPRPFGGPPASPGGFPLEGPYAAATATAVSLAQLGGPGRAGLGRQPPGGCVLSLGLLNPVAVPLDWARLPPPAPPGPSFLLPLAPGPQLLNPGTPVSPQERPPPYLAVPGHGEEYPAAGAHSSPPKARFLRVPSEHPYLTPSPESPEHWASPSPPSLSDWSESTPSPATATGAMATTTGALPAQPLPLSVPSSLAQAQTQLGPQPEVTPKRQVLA
Sequence of Torsin-1A-interacting protein 2 (Homo sapiens) (Q8NFQ8 whole entry, looked up): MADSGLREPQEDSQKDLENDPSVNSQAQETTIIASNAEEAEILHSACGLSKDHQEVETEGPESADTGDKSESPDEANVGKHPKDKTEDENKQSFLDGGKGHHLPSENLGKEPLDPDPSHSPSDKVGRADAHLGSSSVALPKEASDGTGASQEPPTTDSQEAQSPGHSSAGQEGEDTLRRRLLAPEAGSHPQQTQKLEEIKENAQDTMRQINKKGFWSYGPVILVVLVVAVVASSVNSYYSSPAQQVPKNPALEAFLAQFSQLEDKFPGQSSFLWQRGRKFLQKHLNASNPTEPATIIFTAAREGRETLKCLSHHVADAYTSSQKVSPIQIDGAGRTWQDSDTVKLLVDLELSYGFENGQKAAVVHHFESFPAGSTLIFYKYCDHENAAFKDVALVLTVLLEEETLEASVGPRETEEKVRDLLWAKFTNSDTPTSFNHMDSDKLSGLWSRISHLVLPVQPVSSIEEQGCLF

Consider `COCCOC(=O)N1C(=O)[C@@]2(c3cc(C#CC4=CCCCC4)ccc31)[C@H](c1ccccc1OCCO)N1[C@H](c3ccccc3)[C@H](c3ccccc3)OC(=O)[C@H]1[C@@H]2C(=O)N1CCc2cc(OC)c(OC)cc2C1`, for which the composite z-score in assay [1] is -0.516; in assay [2], 0.433; in [3] it was 0.0571; in assay [4], 0.515; in [5], 1.18; in [6], 0.319. Besides, the composite z-score was 1.07 in assay [7]; 0.401 in [9]; -0.521 in [10]; 1.55 in assay [11]; 0.889 in [15]; -0.479 in assay [17]. Besides, the composite z-score in [18] is 0.676; in [19], 1.08; in assay [20], -0.33. Further, the z-score is -0.202 (inactive) in assay [8]; 1.83 (inactive) in [12]; 0.819 (inactive) in [13]; 3.63 (inactive) in assay [14]; -0.0749 (inactive) in [16].
`COC(=O)[C@@]1(Cc2ccccc2)[C@H]2c3cc(C(=O)N4CCCC4)[nH]c3C[C@H]2CN1C(=O)c1ccccc1`: the composite z-score in [1] was 0.718; in assay [2], 0.065; in assay [3] it was 0.134; in assay [4], -0.0267; in assay [5] it was 1.13; in assay [6], 1.29. Moreover, the composite z-score was 0.664 in assay [7]; 0.623 in assay [9]; -0.133 in assay [10]; -1.74 in [11]; 3.51 in assay [15]; 0.134 in assay [17]. Also, the values for the composite z-score in assay [18], in assay [19] and in assay [20] were -0.463, -0.0434 and -0.122, respectively. In addition, the z-score in assay [8] was 0.535 (inactive); in [12], -0.202 (inactive); in assay [13], 1.02 (inactive); in assay [14], 0.0237 (inactive); in assay [16] it was -0.156 (inactive).
For `COc1ccc([Si](C)(C)[C@H]2[C@H](CCO)O[C@@]3(C(=O)N(Cc4cccc(N5CCCCC5=O)c4)c4ccccc43)[C@@H]2C)cc1`, the composite z-score in assay [1] is -0.337; in [2], 0.154; in [3], -0.081; in [4], 0.375; in [5] it was 0.87; in assay [6] it was 0.652. The composite z-score was 1.2 in [7]; 0.327 in [9]; 0.176 in assay [10]; 1.54 in assay [11]; 1.56 in assay [15]; -0.0732 in [17]. In addition, the figures for the composite z-score in [18], in assay [19] and in assay [20] were 0.296, 0.896 and 0.214, respectively. Besides, the z-score in assay [8] is -2.32 (inactive); in [12], 2.01 (inactive); in [13], -1.99 (inactive); in assay [14], 2.68 (inactive); in assay [16] it was 0.525 (inactive).
As to `CO[C@H]1O[C@H](CO)[C@@H](OC(=O)Nc2ccc(Oc3ccccc3)cc2)[C@H](OC(=O)Nc2ccccc2-c2ccccc2)[C@@H]1OC(=O)Nc1ccccc1-c1ccccc1`, the composite z-score stood at 0.531 in [1]; 1.21 in assay [2]; 0.0325 in assay [3]; 1.02 in assay [4]; 1.57 in [5]; 1.59 in assay [6]. Further, the composite z-score in assay [7] was 1.18; in assay [9], 1.03; in assay [10] it was -0.121; in [11], 1.54; in assay [15] it was 2.72; in [17], 0.143. The composite z-score in [18] turned out to be 0.156; in assay [19], 1.12; in assay [20], 0.425. The z-score is 1.17 (inactive) in [8]; 1.96 (inactive) in assay [12]; 0.592 (inactive) in assay [13]; 0.974 (inactive) in [14]; 1.39 (inactive) in assay [16].
`CN(C)CCCNC(=O)[C@@]1(C)c2ccccc2C(=O)N(Cc2cc(C(F)(F)F)cc(C(F)(F)F)c2)[C@H]1c1ccc(CO)cc1`: the composite z-score in assay [1] is -0.303; in assay [2] it was -0.401; in [3] it was -0.141; in [4], -0.404; in [5] it was -0.463; in [6] it was -0.012. Moreover, the composite z-score in [7] was 0.538; in [9], -0.353; in assay [10], 0.192; in [11], 0.0376; in [15] it was 0.324; in assay [17], -0.192. Further, the composite z-score is -1.19 in assay [18], -0.35 in assay [19] and -0.186 in assay [20]. Also, the z-score in assay [8] is 0.123 (inactive); in assay [12], 0.113 (inactive); in assay [13], -1.83 (inactive); in assay [14], -0.945 (inactive); in assay [16], -0.72 (inactive).

Values taken from PubChem BioAssay.
